# Measured values taken from PubChem BioAssay AID1851 (National Center for Advancing Translational Sciences (NCATS), 2009).
# Where “and” joins values, the source holds several entries; their conditions need not be identical. Equal values may be shown once. Among all 16,000 compounds or so, about 5,800 (36%) were called active. Another 23% or so got no clear call; they are omitted. Calls come from the whole dose curve; as a rule, active = well fitted curve in the direction sought with a large enough effect; inconclusive = small, poorly fitted or top-dose-only effect, or effect the other way; inactive = no such curve, though single readings can be large or run the other way. Some of the results follow. Some structures have more than one record in an assay (separate samples or runs), and their calls can disagree.
# Molecular target: Cytochrome P450 2C19 (Homo sapiens) (UniProt P33261)
# Sequence (P33261 whole entry, looked up): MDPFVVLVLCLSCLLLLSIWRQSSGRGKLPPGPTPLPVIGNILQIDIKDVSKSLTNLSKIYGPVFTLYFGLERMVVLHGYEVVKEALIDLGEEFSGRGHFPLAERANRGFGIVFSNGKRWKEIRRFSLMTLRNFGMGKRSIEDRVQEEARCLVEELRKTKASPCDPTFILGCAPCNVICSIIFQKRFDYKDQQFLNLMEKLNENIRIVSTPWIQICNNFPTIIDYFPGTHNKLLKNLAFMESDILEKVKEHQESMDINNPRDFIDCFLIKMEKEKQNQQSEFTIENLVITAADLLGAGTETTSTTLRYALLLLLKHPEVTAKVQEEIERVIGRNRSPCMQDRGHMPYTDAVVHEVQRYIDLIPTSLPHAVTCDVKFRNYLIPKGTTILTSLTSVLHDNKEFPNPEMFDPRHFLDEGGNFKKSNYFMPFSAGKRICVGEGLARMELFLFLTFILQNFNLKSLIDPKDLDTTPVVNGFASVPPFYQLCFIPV
# Assay: Cytochrome panel assay with activity outcomes
# Settings: recombinant CYP, pro-luciferin dealkylation, luminescence, p450-cyp2c19; series mostly up to 57.1 µM
# % is set by controls: 0 for no effect and ±100 for the full control effect.
SMILES,AC50,"activity, negative = inhibition"
CCC1(CCSC(=N)N)C(=O)NC(=O)NC1=O,,20.6% [at 11.4 µM] (inactive)
CN1[C@H]2CC(=O)C[C@@H]1[C@@H](O)C2,inactive,
COc1ccc2[nH]cc(CCN)c2c1,inactive,
O=C(c1ccc(-c2nnc(Nc3ccccc3)c3ccccc23)cc1)N1C[C@H]2C[C@H](C1)c1cccc(=O)n1C2,8.91 µM (active),
O=C(Nc1ccccc1)N1CCCC2(CCN(C(=O)Oc3ccccc3)CC2)C1,inactive,
CC[C@@H](CO)NC(=O)[C@H]1C=C2c3cccc4c3c(cn4C)C[C@H]2N(C)C1,0.126 µM (active),
c1csc(CN2CC[C@@]3(CCCNC3)C2)n1,inactive,
C[C@@H](O)CN(CCN(C[C@@H](C)O)C[C@@H](C)O)C[C@@H](C)O.O=[N+]([O-])O.[Cu],0.398 µM (active),
Cc1nccc2c1[nH]c1ccccc12,inactive,
Oc1ccc([C@H](O)[C@@H]2CCCCN2)cc1O,,10% [at 11.4 µM] (inactive)
C[C@]12CC[C@H](O)C[C@@H]1CC[C@H]1[C@H]2CC[C@]2(C)C(=O)CC[C@@H]12,inactive,
C[C@@]12CCC(=O)C=C1C=C[C@H]1[C@H]3CC[C@](O)(CCC(=O)O)[C@]3(C)CC[C@@H]12,inactive,
CC1=NCCc2c1[nH]c1cc(O)ccc21,,-35.5% [at 25.6 µM] (inactive)
Cc1ccc2c(c1)N(CCC(=O)N1CCC3(CC1)OCCO3)C(=O)C(C)O2 (configuration not stated),0.708 µM (active),
O=C(O)CNC(=O)[C@@H](CS)Cc1ccccc1,inactive,
CCCCCCCCCCCCCC(=O)O[C@H]1[C@@H](C)[C@@]2(O)[C@@H](C=C(CO)C[C@]3(O)C(=O)C(C)=C[C@@H]23)C2C(C)(C)[C@]21OC(C)=O (some centres not stated),inactive,
Cc1sc(NC(=O)C2C3CCC(O3)C2C(=O)O)c(C(=O)OC(C)C)c1-c1ccc(Cl)cc1 (configuration not stated),14.1 µM (active),
O=C(Oc1ccccc1)N1CCC2(CCN(Cc3ccccc3)CC2)CC1,inactive,
c1cnc(N2CCC3(CCNCC3)CC2)nc1,inactive,
O=S(=O)(c1ccccc1)N1CCCCC1c1cccnc1 (configuration not stated),10 µM (active),
CN(C)Cc1c[nH]c2ccccc12,inactive,
Nc1nc(N)c(N=Nc2ccc([As](=O)(O)O)c(O)c2)c(N)n1,,31% [at 11.4 µM] (inactive)
C[C@@]12CC[C@@H]3[C@@H](CC[C@H]4C[C@@H](O)CC[C@]43C)[C@H]1CC[C@@H]2c1cc(C(F)(F)F)n[nH]1,2.51 µM (active),
COC1(CS(=O)c2ccccc2)CCN(CCc2c[nH]c3ccc(F)cc23)CC1 (configuration not stated),inactive,
NCCc1c[nH]c2ccc(C(N)=O)cc12,inactive,

SMILES,AC50,"activity, negative = inhibition"
CN=C(NC#N)NCCSCc1nc[nH]c1C,31.6 µM (active),
CCN1CCN(S(=O)(=O)c2ccc(Cl)nc2)CC1,inactive,
C[C@]12N[C@H](Cc3ccccc31)c1ccccc12,inactive,
Fc1ccccc1CCNCc1cccc(Cl)c1Cl,0.631 µM (active),
CC(=O)c1c(O)c(C)c(O)c(Cc2c(O)c3c(c(C(=O)/C=C\c4ccccc4)c2O)OC(C)(C)C=C3)c1O,inactive,
c1ccc(CCN2CCOCC2)nc1,,1.5% [at 11.4 µM] (inactive)
CCc1ccc(CCN2CCCCC2)nc1,,-27.8% [at 11.4 µM] (inactive)
Cc1ccc(C2CC(=O)C(C=NCCN3CCN(C(=O)Cc4ccccc4)CC3)=C(O)C2)cc1 (configuration not stated),3.16 µM (active),
CC1CN=C(Nc2cccc3ccccc23)S1 (configuration not stated),3.98 µM (active),
CC(C)(C)NC[C@@H](O)COc1cccc2[nH]c(C#N)cc12,15.8 µM (active),
O=C1OC(=O)[C@@H]2[C@@H]1[C@@H]1CC[C@H]2O1,inactive,
CN1CCC2(CC1)CCN(C(=O)Oc1ccccc1)CC2,inactive,
C=CCO[C@@H](Cn1ccnc1)c1ccc(Cl)cc1Cl,0.01 µM (active),
CC(C)=C[C@H]1[C@@H](C(=O)OCc2cc3c(cc2Cl)OCO3)C1(C)C,1.58 µM (active),
C(=NC12CN3CN(CN(C3)C1)C2)c1cccs1,inactive,
CN(C(=O)Cc1ccc(Cl)c(Cl)c1)[C@@H](CN1CCCC1)c1cccc(OCC(=O)O)c1,inactive,
COCCCn1c(N)c(C(=O)Nc2sc3c(c2C(=O)OC)CCCC3)c2nc3ccccc3nc21,3.55 µM (active),
CC(=NCCN1CCOCC1)c1c(O)n(Cc2ccccc2)c(=O)[nH]c1=O,inactive,
O=c1[nH]oc2c1CCNC2,inactive,
CNC(=O)Oc1ccc2c(c1)[C@@]1(C)CCN(C)[C@@H]1N2C,,33.5% [at 25.6 µM] (inactive)
CCn1cc(C(=O)O)c(=O)c2cc3c(cc21)OCO3,inactive,
Cc1cc2c(C(C)C)c(O)c(O)c(C=O)c2c(O)c1-c1c(C)cc2c(C(C)C)c(O)c(O)c(C=O)c2c1O,inactive,
CC[C@H](Oc1ccc(Cl)cc1)C(=O)OC1C[C@H]2CC[C@@H](C1)N2C (some centres not stated),0.0158 µM (active),
C[C@@]12CC[C@H]3[C@@H](CCC4=CC(=O)CC[C@]43C)[C@H]1CC[C@H]2C(=O)CO,inactive,
CS(=O)(=O)N1CCCC(C(=O)N2CCC3(CC2)OCCO3)C1 (configuration not stated),10 µM (active),

SMILES,AC50,"activity, negative = inhibition"
O=C1CCCCCC1C1(O)C(=O)Nc2ccc(Br)cc21 (configuration not stated),4.47 µM (active),
CC(C)(C)NC[C@H](O)c1cc(Cl)c(N)c(Cl)c1,,29% [at 25.6 µM] (inactive)
CC1=NN=C(c2ccc(N)cc2)c2cc3c(cc2C1)OCO3,inactive and 7.94 µM (active),
CC(C)(c1ccc(OC[C@@H]2CO2)cc1)c1ccc(OC[C@H]2CO2)cc1,inactive,
C[N+](C)(C)CC#CCN1CCCC1=O,inactive,
C=C1[C@@H]2CC[C@H]3[C@@]4(C)C[C@@H](O[C@@H]5O[C@H](CO)[C@H](OS(=O)(=O)O)[C@@H](OS(=O)(=O)O)[C@@H]5OC(=O)CC(C)C)C[C@@H](C(=O)O)[C@H]4CC[C@@]3(C2)[C@H]1O,,24.2% [at 25.6 µM] (inactive)
CC(=O)NCCc1c[nH]c2ccccc12,10 µM (active),
NO,inactive,
N[C@@H](Cc1ccccc1)P(=O)(O)O,,-2.53% [at 11.4 µM] (inactive)
Nc1nc2ccc(Cl)cc2c2nc(-c3ccco3)nn12,inactive,
NC(=O)CN1CCCC1=O,inactive,
c1csc(CN2CCCC3(CCNCC3)C2)n1,inactive,
CCN1C[C@]2(C)CC[C@@H](O)[C@]34[C@@H]5CC6[C@@H](OC)C[C@@](O)([C@H]5[C@@H]6O)[C@@H](C[C@@H]23)[C@H]14,inactive,
CC(C)C[C@H]1C(=O)N2CCC[C@@H]2[C@]2(O)O[C@](NC(=O)[C@H]3C=C4c5cccc6[nH]c(Br)c(c56)C[C@H]4N(C)C3)(C(C)C)C(=O)N12,inactive,
COc1ccc(OCC(=O)Nc2ccc(Cl)cc2C(=O)c2ccccc2)cc1,1 µM (active),
C=C(C)[C@H]1CC[C@]2(C(=O)O)CC[C@]3(C)[C@@H](CC[C@H]4[C@@]5(C)CC[C@@H](O)C(C)(C)[C@@H]5CC[C@@]43C)[C@H]12,inactive,
CC(=O)OCC1=C(C(=O)O)N2C(=O)[C@@H](N)[C@@H]2SC1,inactive,
CCCCc1ccc(C(=O)O)nc1,inactive,
O=C1CS[C@@H](c2ccccc2Cl)c2cc(Cl)ccc2N1,25.1 µM (active),
C[N+](C)(C)[C@H](Cc1c[nH]c(=S)[nH]1)C(=O)O,,-22.8% [at 11.4 µM] (inactive)
COc1ccc(NC(=O)N2CCCC3(CCN(C(=O)Oc4ccccc4)CC3)C2)cc1,inactive,
CNCCc1c[nH]c2ccc(O)cc12,inactive,
CCCCCC[C@H]1C(=O)O[C@H](C)[C@H](NC(=O)c2cccc(NC=O)c2O)C(=O)O[C@@H](C)[C@H]1OC(=O)CC(C)C,inactive,
CCOC(=O)c1[nH]c(C)c(C(=O)N2CCC3(CC2)OCCO3)c1C,5.01 µM (active),
CN(C)CCC=C1c2ccccc2CCc2ccccc21,inactive,

SMILES,AC50,"activity, negative = inhibition"
O=C1c2ccccc2-c2cc([N+](=O)[O-])c([N+](=O)[O-])cc21,0.398 µM (active),
COc1cc(C=C(C#N)C#N)cc(O)c1O,inactive,
CC1=C2[C@@H]3OC(=O)[C@@H](C)[C@@H]3CC[C@]2(C)C=CC1=O,inactive,
CNC(C)(C)Cc1ccccc1,,31.5% [at 25.6 µM] (inactive)
CN(C)CC/C=C1\c2ccccc2Sc2ccc(Cl)cc21,,-17.3% [at 11.4 µM] (inactive)
CN(C)C=C1C(=O)N(C2CCCCC2)C(=O)N(C2CCCCC2)C1=O,20 µM (active),
CCCCc1ccc(-c2nc(NC(=O)C3C4CCC(O4)C3C(=O)O)sc2C)cc1 (configuration not stated),3.98 µM (active),
CCCN1CCC[C@@H]2Cc3nc(N)ncc3C[C@H]21,inactive,
CC(=O)[C@@H]1CC[C@@H]2[C@@H]3CC=C4C[C@H](OS(=O)(=O)O)CC[C@@]4(C)[C@H]3CC[C@]21C,inactive,
O=[As](O)(O)c1ccc(NCc2ccccc2)cc1,,1.27% [at 11.4 µM] (inactive)
CCC1=C(C[C@H]2NCCc3ccccc32)C[C@@H]2c3cc(OC)c(OC)cc3CCN2C1,,-23.2% [at 11.4 µM] (inactive)
O=C(O)CN1C(=O)CN=C(c2ccccn2)c2cc(Cl)ccc21,,33.4% [at 11.4 µM] (inactive)
CC(C)CN1CC[C@@]2(CCCN(C(=O)Oc3ccccc3)C2)C1,inactive,
CN(C)CCN(C)CCc1ccc(Cl)c(Cl)c1,10 µM (active),
COc1ccc2c(c1)[C@]13CCCC[C@@H]1[C@H](C2)N(C)CC3,inactive,
Cc1sc2ccccc2c1CC1=NCCN1,inactive,
O[C@@H]1[C@@H]2c3cc4c(cc3CN3CCC(=C[C@@H]1O)[C@H]23)OCO4,inactive,
Nc1nc(N)c2nc(CNc3ccc(C(=O)N[C@H](CCC(=O)O)C(=O)O)cc3)cnc2n1,inactive,
C[C@]12CCC3c4ccc(OCC(=O)O)cc4CCC3C1CCC2=O (some centres not stated),,29.2% [at 11.4 µM] (inactive)
Fc1ccc(C(OCCN2CCN(C/C=C\c3ccccc3)CC2)c2ccc(F)cc2)cc1,7.94 µM (active),
C[C@]12CC[C@H](O)C[C@@H]1CC[C@H]1[C@H]2CC[C@]2(C)[C@H](C(=O)CO)CC[C@@H]12,inactive,
COc1cc2c(cc1O)C[C@H]1c3c(cc(O)c(OC)c3-2)CCN1C,inactive,
